# Assay results from PubChem BioAssay AID463173 (ICCB-Longwood Screening Facility, Harvard Medical School, 2010).
# In all, about 52,000 compounds went through this assay and about 4,300 (8.3%) were called active. No stated cut-off is given here; in the data, active means survival mostly below about 52% (no sharp cut-off); inactive means mostly above about 56%. The full list was thinned out, with actives kept by preference.
# System: DeltatarO mutant
# Experiment: growth inhibition of S. aureus wild type versus tarO mutant, primary screen, teichoic acid synthesis inhibitors, RN4220, OD600 (AID 463173)
# Conditions: OD600, 18 h, hits give low values, screened at 18.75 µg/mL (by protocol)
row,SMILES,survival
1,COc1ccc(NC(=O)c2c(NCc3ccc(OC)c(OC)c3OC)sc3c2CCC3)c(OC)c1,83% (inactive)
2,Cc1ccc(-n2nc3c(=O)n(CCCC(=O)NC(C)c4ccccc4)nc(C)c3c2C)cc1 (stereo unspecified),67% (inactive)
3,CC(=O)c1cccc(NC(=O)C2=CC(c3ccc4c(c3)OCO4)=NS(=O)(=O)N2C)c1,72% (inactive)
4,O=C(NC1CCCCC1)c1ccc(S(=O)(=O)N2CCCC2)cc1,79% (inactive)
5,CCOc1cc2c(cc1OCC)C(CC(=O)O)N(C(=O)Nc1ccc(Br)c(C)c1)CC2 (stereo unspecified),81% (inactive)
6,COc1ccc(C(=O)Nc2ccc3oc(-c4ccc(OC)cc4)nc3c2)cc1,60% (inactive)
7,COc1ccc(Br)cc1CNC(=O)CCCn1c(=O)c2cccn2c2ccccc21,39% (active)
8,Cn1ncc2c(Nc3cccc(F)c3)ncnc21,117% (inactive)
9,O=C(Nc1ccc2oc(-c3cccnc3)nc2c1)c1cccc(Br)c1,62% (inactive)
10,O=C(NCCc1ccccc1)c1ccc2c(c1)N(Cc1ccccc1)C(=O)c1ccccc1S2=O (stereo unspecified),70% (inactive)
11,COc1ccc(Cl)cc1C1CC(=O)Nc2cc3c(cc21)OCCO3 (stereo unspecified),102% (inactive)
12,CC1=Nc2cc(C(=O)NC3CCC(C)CC3)ccc2Sc2c(C)ccc(C)c21 (stereo unspecified),73% (inactive)
13,Cc1ccc(CNC(=O)c2oc3c(c2C)-c2nn(Cc4ccc(Cl)cc4)cc2CC3)cc1,57% (inactive)
14,CC(C)CNCC(=O)N(C1CCCCC1)C1CCCCC1,116% (inactive)
15,COc1ccc(C2C=C(c3ccc(C)cc3)Nc3c(C(=O)Nc4ccccc4)cnn32)cc1 (stereo unspecified),53% (active)
16,c1ccc(-c2cc3ccsc3s2)cc1,99% (inactive)
17,COc1ccc(CCC(=O)NC2CC(=O)N(c3cccc(F)c3)C2)cc1 (stereo unspecified),113% (inactive)
18,COc1cccc(NC(=O)c2oc3ccccc3c2C)c1,106% (inactive)
19,CCC1CN(C(=O)Nc2ccc(Br)cc2F)c2ccccc2S1 (stereo unspecified),90% (inactive)
20,Cc1ccc(S(=O)(=O)Cn2nnnc2CN(Cc2ccco2)Cc2cccs2)cc1,61% (inactive)
21,CC(C)NC(=O)CN1CCN(c2ccc(F)cc2)CC1,87% (inactive)
22,COc1ccc(CCNC(=O)Cn2c(=O)nc(-c3ccccc3)c3cc(Cl)ccc32)cc1OC,94% (inactive)
23,COc1ccccc1C(=O)Nc1ccccc1C(=O)OCc1cc(=O)n2ccsc2n1,-5% (active)

row,SMILES,survival
1,O=C(CS(=O)(=O)c1cccc2nsnc12)Nc1ccccc1Cl,71% (inactive)
2,Cc1ccc(CNC(=O)Cn2c(=O)n(-c3ccc(C)c(F)c3)c(=O)c3sc4ccccc4c32)cc1,75% (inactive)
3,O=S(=O)(c1ccc(Br)cc1)N1CCOCC1,94% (inactive)
4,CCOC(=O)c1cccc(NC(=O)COc2ccc3c(C)cc(=O)oc3c2)c1,70% (inactive)
5,O=C(Cn1c(-c2cccs2)cc2cc(F)ccc21)NCCc1ccc(Cl)cc1,91% (inactive)
6,COC(=O)c1ccccc1NS(=O)(=O)c1cc2c3c(c1)CC(=O)N3CCC2,46% (active)
7,COc1ccc(S(=O)(=O)n2nc(-c3ccco3)nc2NCc2ccc(OC)c(OC)c2)cc1,55% (inactive)
8,Cc1cccc(C)c1NC(=O)CN(Cc1ccc(Br)cc1)S(=O)(=O)c1ccccc1,60% (inactive)
9,CCCN(CCC)S(=O)(=O)c1ccc(C(=O)N2CCn3c4c(c5cc(C)ccc53)CCCC42)cc1 (stereo unspecified),58% (inactive)
10,CC(=O)c1cccc(NC(=O)Cn2cc(C(=O)c3cccc(Cl)c3)c(=O)c3ccc(C)nc32)c1,56% (inactive)
11,Cn1cc(S(=O)(=O)c2ccccc2)c(=O)c2cc(F)c(N3CCN(c4ccccc4)CC3)cc21,116% (inactive)
12,CCOc1ccc(-n2nc(CO)c(C(=O)NCC(C)O)n2)cc1 (stereo unspecified),39% (active)
13,COC(=O)c1c(NC(=O)C2c3ccccc3Oc3ccccc32)sc2c1CCC(C(C)(C)C)C2 (stereo unspecified),78% (inactive)
14,CCOC(=O)CSc1nnc(-c2ccc(OC)cc2)o1,66% (inactive)
15,COCc1oc2ccc(NS(=O)(=O)c3ccc(C)cc3)cc2c1C(=O)OC,60% (inactive)
16,COc1ccc(NC(=O)CN2CCCN(Cc3ccc(Cl)cc3)S2(=O)=O)cc1Cl,60% (inactive)
17,Cc1ccc(CNc2nc3ccccc3c3nc(-c4cccc(C)c4)nn23)cc1,18% (active)
18,CCOc1ccc(OCC)c(NC(=O)C2CCCN(S(=O)(=O)c3ccc(C)cc3)C2)c1 (stereo unspecified),60% (inactive)
19,CC1CCN(c2nc(-c3ccc(Br)cc3)nc3ccccc23)CC1,82% (inactive)
20,COc1ccc(C(=O)Nc2nc3c(s2)Cc2cc(OC)ccc2-3)cc1,55% (inactive)
21,O=c1[nH]cnc2nc3c4ccccc4c4ccccc4c3nc12,74% (inactive)
22,CCC(C)NC(=O)c1c(-c2ccccc2)c(-c2ccccc2)nn(C)c1=O (stereo unspecified),50% (inactive)
23,CCCNC(=O)Cn1ncc2c3ccccc3n(CCC)c2c1=O,128% (inactive)

row,SMILES,survival
1,CCN=C1S/C(=C\c2cn(CC(=O)NCCOC)c3ccccc23)C(=O)N1CC,95% (inactive)
2,CCOc1ccc(-c2noc(CSc3nnc(Cc4ccccc4)n3-c3cccc(C)c3)n2)cc1,66% (inactive)
3,OCCn1nnnc1-c1ccccc1,85% (inactive)
4,Cc1cccc(C2C=C(c3ccc(C)c(C)c3)Nc3nnnn32)c1 (stereo unspecified),6% (active)
5,CCOCCCNC(=O)C(=O)Nc1c2c(nn1-c1ccc(OC)cc1)CSC2,83% (inactive)
6,COC(=O)C1=C(C)NC2=C(C(=O)c3ccccc32)C1c1ccc(O)c(OC)c1 (stereo unspecified),85% (inactive)
7,CC(Sc1nnc2c(n1)[nH]c1ccccc12)C(=O)NC1CC1 (stereo unspecified),60% (inactive)
8,COC(=O)c1cc(S(=O)(=O)N2CCN(c3cc(Cl)ccc3C)CC2)c[nH]1,12% (active)
9,COc1ccc(NC(=O)Cn2cc(C#N)c3ccccc32)cc1,67% (inactive)
10,O=c1c(S(=O)(=O)c2ccccc2)cn(Cc2ccc(F)cc2)c2cc(N3CCCCC3)c(F)cc12,80% (inactive)
11,Cc1ccc(-c2cc(C(=O)Oc3ccccc3)c3cccc(C)c3n2)cc1,50% (inactive)
12,O=C(Nc1ccccc1)NC1(C(=O)NCc2ccc3c(c2)OCO3)CCCCC1,6% (active)
13,CCN(Cc1ccccc1)C(=O)c1cc2c(s1)-c1c(C)cccc1OC2,55% (active)
14,O=C(CCn1cccn1)NCc1ccc(Cl)cc1,73% (inactive)
15,COC(=O)c1nc2n(n1)C(c1cc(OC)ccc1OC)C(C(=O)Nc1ccc(C)cc1C)=C(C)N2 (stereo unspecified),79% (inactive)
16,Cn1nc(-c2ccccc2F)c2cc(C(=O)NCc3ccc(Cl)cc3)sc21,87% (inactive)
17,CCOC(=O)c1c(-c2ccccc2)csc1NC(=O)c1cc(-c2ccc(F)cc2)on1,66% (inactive)
18,CC(=O)c1ccc(NC(=O)Cn2ncc3c(C)n(Cc4ccc(F)cc4)c(C)c3c2=O)cc1,60% (active)
19,COc1ccc(C2C(C(=O)Nc3cccnc3)=C(C)Nc3nc(SCc4ccccc4)nn32)cc1 (stereo unspecified),57% (inactive)
20,Cc1ccc(S(=O)(=O)N2CCc3cc(C(=O)Nc4c(F)cccc4F)ccc32)cc1,64% (inactive)
21,CCCCOc1ccc(C2c3c(-c4ccccc4O)n[nH]c3C(=O)N2Cc2ccncc2)cc1OC (stereo unspecified),61% (inactive)
22,CCOc1ccccc1-n1nnc(-c2nc(-c3ccccc3C)no2)c1C,96% (inactive)
23,O=C(NCCCN=C1NS(=O)(=O)c2ccccc21)c1ccncc1,85% (inactive)

row,SMILES,survival
1,O=C(CSc1nc2c([nH]c3ccccc32)c(=O)n1-c1ccc(Cl)cc1)N1CCCCCC1,76% (inactive)
2,CCN(CC)CCOC(=O)c1ccc(NC(=O)CCn2c(=O)oc3ccccc32)cc1,45% (active)
3,CCCCn1cc(S(=O)(=O)c2ccc(Cl)cc2)c(=O)c2cc(F)c(N3CCCC(C)C3)cc21 (stereo unspecified),117% (inactive)
4,CC(C)Oc1ccc(CNC(=O)c2ccc3nc(SCc4ccc(F)cc4)n(C)c3c2)cc1,101% (inactive)
5,COCCNc1ccc(-c2nc(-c3ccncc3)no2)cc1[N+](=O)[O-],77% (inactive)
6,O=C(Nc1ccc(Cl)cc1)C(NS(=O)(=O)c1cccs1)c1ccccc1 (stereo unspecified),19% (active)
7,CCOc1ccccc1CNC(=O)CCCn1c(=O)c2cccn2c2ccc(F)cc21,33% (active)
8,Cc1ccc(Cn2c(=O)n(CCCCC(=O)NCc3ccccc3Cl)c(=O)c3ccccc32)cc1,102% (inactive)
9,COc1ccc(N2C(=O)CSC23C(=O)N(CC(=O)NC2CCCCC2)c2ccccc23)cc1 (stereo unspecified),83% (inactive)
10,O=S(=O)(NCc1csc(-c2ccccc2)n1)c1ccccc1,70% (inactive)
11,CC(C)(C)C(=O)Cn1c(=O)n(-c2ccccc2)c(=O)c2c3c(sc21)CCC3,80% (inactive)
12,Cc1ccc2nc(Cl)c3cc(C(=O)N4CCCCC4)sc3c2c1,-8% (active)
13,Cc1ccc(NC(=O)Cn2nnc(C(=O)NCCc3ccccc3)c2N)cc1C,46% (active)
14,CC(=O)N1CCCc2cc(S(=O)(=O)NCc3cccc(C)c3)ccc21,78% (inactive)
15,COc1ccccc1NC(=O)N1CCN(Cc2nc3ccc(C)cc3o2)CC1,84% (inactive)
16,CCCc1cc(N2CCN(c3ccccc3F)CC2)n2cnnc2n1,75% (inactive)
17,Cc1ccc(-c2ccc(=O)n(CC(=O)Nc3ccc(C)cc3Cl)n2)cc1,50% (inactive)
18,COc1cccc(N2CCN(C(=O)CN3CCSc4ccccc43)CC2)c1,83% (inactive)
19,Cn1c(=O)c2c(nc(NCCCCO)n2Cc2ccccc2Cl)n(C)c1=O,63% (inactive)
20,Cc1oc2ccc(O)c(CN(C)Cc3ccccc3)c2c1C(=O)Nc1cccc(C(F)(F)F)c1,6% (active)
21,Cc1ccc(CNC(=O)CCCN2C(=O)COc3ccc(C)cc32)cc1,85% (inactive)
22,CCN1CCN(c2nc3c(S(=O)(=O)c4ccc(C)cc4)nnn3c3ccsc23)CC1,65% (inactive)
